From the supplement of paper PMC7380943
Structures can show the parent of a compound that is named as a salt.

What was measured:
[1] = system: CLZ3 (HCA2 human fibroblast dual HR-NHEJ reporter); assay: NHEJ repair efficiency (GFP+ cells) relative to control (log10 fold); higher = more non-homologous end joining; details: 5 µM; doxycycline 0.5 ug/mL
[2] = system: CLZ3 (HCA2 human fibroblast dual HR-NHEJ reporter); assay: HR repair efficiency (tdTomato+ cells) relative to control (log10 fold); higher = more homologous recombination; details: 5 µM; doxycycline 0.5 ug/mL
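Throughout, for HR repair efficiency (tdTomato+ cells) relative to control: compound given one day before doxycycline, which switches on I-SceI endonuclease expression to create double-strand breaks within the integrated reporter.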
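Throughout, for NHEJ repair efficiency (GFP+ cells) relative to control: compound given one day ahead of doxycycline, which switches on I-SceI endonuclease to cut the chromosomally integrated reporter and create DSBs.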

SMILES | NHEJ repair efficiency (log10) [1] | HR repair efficiency (log10) [2]
O=C(O)CC(O)(CC(=O)O)C(=O)O [Citric Acid] | -0.0431 | -0.109
COc1ccc(-c2oc3c(CC=C(C)C)c(O[C@@H]4O[C@H](CO)[C@@H](O)[C@H](O)[C@H]4O)cc(O)c3c(=O)c2O[C@@H]2O[C@@H](C)[C@H](O)[C@@H](O)[C@H]2O[C@@H]2O[C@@H](C)[C@H](O)[C@@H](O)[C@H]2O)cc1 [Epimedin C] | -0.0776 | -0.0883
O=C1C[C@@H](c2ccc(O)cc2)Oc2cc(O)cc(O)c21 [Naringenin] | -0.176 | -0.025
CC(C)=CCc1cc2c(cc1O)O[C@H](c1ccc(O)cc1)CC2=O [Bavachin] | 0.0703 | 0.0642
C[C@@H]1O[C@@H](Oc2c(-c3cc(O)c(O)c(O)c3)oc3cc(O)cc(O)c3c2=O)[C@H](O)[C@H](O)[C@H]1O [Myricetrin] | 0.0716 | -0.0586
CC1(C)CC[C@]2(C(=O)O)CCC3=C([C@@H](CCl)C[C@@H]4[C@@]5(C)C[C@H](O)[C@H](O)[C@@](C)(C(=O)O)[C@@H]5CC[C@@]34C)[C@@H]2C1 [Senegenin] | -0.0514 | -0.031
COc1cc(CNC(=O)CCCC/C=C/C(C)C)ccc1O [Capsaicin] | -0.0748 | -0.0984
COc1c(O[C@@H]2O[C@H](CO)[C@@H](O)[C@H](O)[C@H]2O)cc2occ(-c3ccc(O)cc3)c(=O)c2c1O [Tectoridin] | 0.116 | 0.192
Cc1cc(O)c(C(=O)CCC(C)C)c(=O)o1 [Pogostone] | -0.0825 | -0.0091
OC[C@H]1O[C@H](OC[C@H]2O[C@H](O[C@]3(CO)O[C@H](CO)[C@@H](O)[C@@H]3O)[C@H](O)[C@@H](O)[C@@H]2O)[C@H](O)[C@@H](O)[C@H]1O [Raffinose] | -0.133 | -0.00512
COc1c(O)cc2c(c1O)[C@@H]1O[C@H](CO)[C@@H](O)[C@H](O)[C@H]1OC2=O [Bergenin] | 0.0025 | -0.0334
O=c1cc(-c2ccc(O)cc2)oc2c([C@@H]3O[C@H](CO)[C@@H](O)[C@H](O)[C@H]3O)c(O)c([C@@H]3OC[C@H](O)[C@H](O)[C@H]3O)c(O)c12 [Isoschaftoside] | -0.0804 | 0.0575
O=c1cc(-c2ccc(O)cc2)oc2cc(O)c([C@@H]3O[C@H](CO)[C@@H](O)[C@H](O)[C@H]3O)c(O)c12 [Isovitexin] | 0.0409 | 0.0479
CC1(C)CC[C@]2(C(=O)O[C@@H]3O[C@H](CO)[C@@H](O)[C@H](O)[C@H]3O)CC[C@]3(C)C(=CC[C@@H]4[C@@]5(C)CC[C@H](O[C@@H]6O[C@H](C(=O)O)[C@@H](O)[C@H](O)[C@H]6O[C@@H]6O[C@H](CO)[C@@H](O)[C@H](O)[C@H]6O)C(C)(C)[C@@H]5CC[C@]43C)[C@@H]2C1 [Chikusetsusaponin V] | 0.0351 | 0.0384
CC(=O)O[C@@H]1C[C@@]23C[C@@]24CC[C@H](O[C@@H]2OC[C@@H](O)[C@H](O)[C@H]2O)C(C)(C)[C@@H]4CC=C3[C@]2(C)C[C@@H]3OC4(C[C@@H](C)[C@@H]3[C@@]12C)OC(O)C1(C)OC41 (stereo partly specified) [Cimicifugoside] | 0.0323 | 0.0562
O=c1cc(-c2ccc(O[C@@H]3O[C@H](CO)[C@@H](O)[C@H](O)[C@H]3O)cc2)oc2cc(O)c([C@@H]3O[C@H](CO)[C@@H](O)[C@H](O)[C@H]3O[C@@H]3OC[C@H](O)[C@H](O)[C@H]3O)c(O)c12 [Vaccarin] | -0.0315 | -0.086
CC(C)(C)NCC(O)c1ccc(O)c(CO)c1 (stereo unspecified) [Salbutamol Sulfate] | -0.0861 | -0.085
O=C1C[C@@H](c2ccccc2)Oc2cc(O)cc(O)c21 [Pinocembrin] | 0.123 | 0.0891
CC[C@H](C)[C@@H]1NC(=O)[C@@H]2CCCN2C(=O)[C@@H]2CCCN2C(=O)[C@@H]2CCCN2C(=O)[C@H](CC(C)C)NC(=O)CNC(=O)CNC(=O)[C@H](Cc2ccccc2)NC1=O [Heterophyllin B] | 0.0424 | 0.0454
C[C@H](CC(=O)C[C@@H](C)[C@H]1C[C@H](O)[C@@]2(C)C3=C(C(=O)C[C@]12C)[C@@]1(C)CCC(=O)C(C)(C)[C@@H]1C[C@@H]3O)C(=O)O [Ganoderic Acid A] | 0.0922 | 0.159
O=C(/C=C/c1ccc(O)c(O)c1/C=C/c1ccc(O)c(O)c1)O[C@H](Cc1ccc(O)c(O)c1)C(=O)O [Salvianolic Acid A] | 0.0713 | 0.0119
CCCCCCCCCC(=O)CC(O)S(=O)(=O)O (stereo unspecified) [Sodium Houttuyfonate] | 0.024 | 0.102
CCCCCCCCCCCCCCCC(=O)OC [Methyl Palmitate] | 0.0451 | 0.0601
CC1OC(OC2C(C)OC(OC(=O)C34CCC(C)(C)CC3C3=CCC5C6(C)CCC(OC7OC(C(=O)O)C(OC8OC(CO)C(OC9OC(CO)C(O)C(O)C9O)C(O)C8O)C(OC8OCC(O)C(O)C8O)C7O)C(C)(C=O)C6CCC5(C)C3(C)CC4)C(OC3OCC(O)C(O)C3OC3OCC(O)C(O)C3O)C2O)C(O)C(OC2OCC(O)C(O)C2O)C1O (stereo unspecified) [Gypenoside] | 0.0642 | 0.115

SMILES | NHEJ repair efficiency (log10) [1] | HR repair efficiency (log10) [2]
O=C(O[C@@H]1Cc2c(O)cc(O)cc2O[C@@H]1c1ccc(O)c(O)c1)c1cc(O)c(O)c(O)c1 [Epicatechin Gallate] | -0.236 | -0.0859
c1ccc2c(c1)OC1c3ccccc3OCC21 (stereo unspecified) [Pterocarpan] | 0.112 | -0.0555
CC[C@H](CC[C@@H](C)[C@H]1CC[C@H]2[C@@H]3CC=C4C[C@@H](O[C@@H]5O[C@H](CO)[C@@H](O)[C@H](O)[C@H]5O)CC[C@]4(C)[C@H]3CC[C@]12C)C(C)C [Daucosterol] | -0.00976 | 0.0626
CC(C)(O)CCc1c(O)cc(O)c2c(=O)c(O)c(-c3ccc(O)cc3)oc12 [Noricaritin] | -0.112 | -0.128
COc1ccc(-c2coc3cc(O)ccc3c2=O)cc1 [Formononetin] | -0.06 | 0.128
Cn1cnc2c1c(=O)[nH]c(=O)n2C [Theobromine] | -0.0855 | 0.141
CC1=C2C(=O)O[C@@H](c3ccoc3)[C@]2(C)CCC1 [Fraxinellone] | 0.105 | 0.113
Cc1c(O)c(C)c2c(c1O)C(=O)C[C@@H](c1ccc(O)cc1)O2 [Farrerol] | -0.0045 | 0.437
CC(=O)OC(C)C(C)C(=O)OCC12C3CC(C)(C)[C@H](O[C@@H]1C[C@]1(C)C3=CCC3C4(C)CCC(O[C@@H]5O[C@H](C(=O)O)[C@@H](O[C@H]6O[C@H](CO)[C@@H](O)[C@H](O)[C@H]6O)[C@H](O)[C@H]5O[C@@H]5OC[C@@H](O)[C@H](O)[C@H]5O)[C@](C)(CO)C4CCC31C)C2O (stereo partly specified) [Sodium Aescinate] | 0.101 | 0.0537
COc1cc2c(c(OC)c1OC)-c1c(cc(OC)c(OC)c1OC)C[C@H](C)[C@H](C)C2 [Schisandrin A] | -0.121 | -0.0756
COc1c(O[C@@H]2O[C@H](C(=O)O)[C@@H](O)[C@H](O)[C@H]2O)cc(O)c2c(=O)cc(-c3ccccc3)oc12 [Wogonoside] | -0.0783 | -0.00302
COc1cc(C(=O)O)cc(OC)c1O [Syringic acid] | -0.0271 | -0.177
C[C@@H]1O[C@@H](O[C@H]2[C@H](OC(=O)[C@]34CCC(C)(C)C[C@H]3C3=CC[C@@H]5[C@@]6(C)C[C@H](O)[C@H](O[C@@H]7O[C@H](CO)[C@@H](O)[C@H](O)[C@H]7O)C(CO)(CO)[C@@H]6CC[C@@]5(C)[C@]3(C)C[C@H]4O)OC[C@H](O)[C@@H]2O)[C@H](O)[C@H](O)[C@H]1O[C@@H]1OC[C@@H](O)[C@H](O[C@@H]2OC[C@](O)(CO)[C@H]2O)[C@H]1O [Platycodin D] | -0.142 | -0.287
O=C(O)c1ccc(O)c(O)c1 [3,4-Dihydroxybenzoic acid] | 0.00743 | -0.033
OC[C@H]1O[C@@H](Oc2ccc(O)cc2)[C@H](O)[C@@H](O)[C@@H]1O [Arbutin] | -0.0725 | 0.0689
C/C=C(/C)C(=O)O[C@@H]1[C@H](OC(=O)CC(C)C)c2c(ccc3ccc(=O)oc23)OC1(C)C [Praeruptorin C] | -0.0108 | 0.00182
C/C=C(\C)C(=O)OC1c2c(ccc3ccc(=O)oc23)OC(C)(C)C1OC(=O)/C(C)=C/C (stereo unspecified) [Praeruptorin B] | -0.0992 | 0.0577
OC[C@H]1O[C@@H](Oc2cc(O)cc(/C=C/c3ccc(O[C@@H]4O[C@H](CO)[C@@H](O)[C@H](O)[C@H]4O)cc3O)c2)[C@H](O)[C@@H](O)[C@@H]1O [Mulberroside A] | 0.049 | 0.234
C=CC1=C(C)/C(=C/c2[nH]c(Cc3[nH]c(/C=C4\NC(=O)C(C)=C4C=C)c(C)c3CCC(=O)O)c(CCC(=O)O)c2C)NC1=O [Bilirubin] | -0.0874 | -0.0828
COc1cc2c(c(OC)c1OC)-c1c(cc3c(c1OC)OCO3)C[C@H](C)[C@@](C)(O)C2 [Schizandrol B] | -0.0319 | -0.132
O=c1oc2c(O)cc(O)cc2c2oc3cc(O)c(O)cc3c12 [Isodemethylwedelolacton] | -0.0118 | 0.0907
C[C@H]1O[C@H](OC[C@H]2O[C@@H](Oc3c(-c4ccc(O)cc4)oc4cc(O)cc(O)c4c3=O)[C@H](O)[C@@H](O)[C@@H]2O)[C@@H](O)[C@@H](O)[C@@H]1O [Kaempferol-3-O-Rutinoside] | 0.0149 | -0.078
c1ccc([C@H]2CN3CCSC3=N2)cc1 [Levamisole hydrochloride] | 0.0656 | -0.0158
C[C@@H]1O[C@@H](O[C@H]2[C@H](Oc3cc(O)c4c(c3)O[C@H](c3ccc(O)cc3)CC4=O)O[C@H](CO)[C@@H](O)[C@@H]2O)[C@H](O)[C@H](O)[C@H]1O [Naringin] | -0.127 | -0.0146
